{"source": "PubChem BioAssay AID1063", "about": "(University of Pittsburgh Molecular Library Screening Center, 2008)", "note": "Values joined by “and” are separate entries in the source; they are usually repeats but may differ in a detail not shown here. Identical values can stand only once. Out of some 200,000 compounds screened, about 18,000 (9%) were called active. Cut-off read from the data, not from the text of the source: active = inhibition above about 50%; inactive = the rest. Many of the other results were omitted from the sample, so actives are more common in it than they were."}
{"assay": "antileishmanial activity against promastigotes – primary screen (AID 1063);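 note: promastigotes grown with compound for 44 hours at 28 °C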", "conditions": "Leishmania major promastigotes, resazurin fluorescence viability; at 10 µM; stronger effect = higher value"}
{"compound": "CCOc1ccc(Nc2oc(Cc3ccccc3)nc2C#N)cc1", "inhibition": "99.7% (active)"}
{"compound": "COc1ccc(C(=O)OCC(=O)NCC2CCCO2)cc1[N+](=O)[O-]", "note": "(stereo unspecified)", "inhibition": "-1.01% (inactive)"}
{"compound": "CN1CCN(c2ccc(NC(=O)c3ccc4c(c3)OCCO4)cc2Cl)CC1", "inhibition": "5.5% (inactive)"}
{"compound": "Clc1ccc(-n2nnnc2-c2cnc(-c3ccccn3)nc2-c2cccs2)cc1", "inhibition": "61.2% (active)"}
{"compound": "CCc1cccc2c(=O)c(C(=O)NCCCOC)c[nH]c12", "inhibition": "-1.23% (inactive)"}
{"compound": "COC(=O)c1c(C)[nH]c(C)c1-c1ccc([N+](=O)[O-])cc1", "inhibition": "12.6% (inactive)"}
{"compound": "Cc1cc(C)cc(NC(=O)CSc2ccccc2)c1", "inhibition": "1.71% (inactive)"}
{"compound": "CC(C)CNC(=O)COC(=O)/C=C/c1ccccc1[N+](=O)[O-]", "inhibition": "4.47% (inactive)"}
{"compound": "Cc1cc(NC(=O)/C=C/C(=O)N(c2ccccc2C)C(C(=O)NC2CCCC2)c2ccc(F)cc2)no1", "note": "(stereo unspecified)", "inhibition": "71.3% (active)"}
{"compound": "COc1cc(N/C=C2\\CC(=O)NC(C)=C2C#N)cc(OC)c1OC", "inhibition": "-6.28% (inactive)"}
{"compound": "COCCNc1nc2nonc2nc1N(C)Cc1ccc(C)cc1", "inhibition": "2.88% (inactive)"}
{"compound": "Cc1ccc(C(=O)N2CCCCCC2)cc1Br", "inhibition": "1.69% (inactive)"}
{"compound": "Cc1ccc(-c2noc(CCC(=O)Nc3ccccc3N3CCN(C)CC3)n2)cc1", "inhibition": "57.9% (active)"}
{"compound": "O=C(CCCN1C(=O)/C(=C\\c2ccco2)SC1=S)Nc1cccc2ccccc12", "inhibition": "30.1% (inactive)"}
{"compound": "COc1cccc(C(=O)Nc2nc3ccc(S(C)(=O)=O)cc3s2)c1", "inhibition": "16% (inactive)"}
{"compound": "Cc1ccc(S(=O)(=O)NCCc2nnc3ccc(SCc4cccnc4)nn23)cc1", "inhibition": "-6.61% (inactive)"}
{"compound": "C/C(=N/NC(=O)CCc1ccccc1)c1ccco1", "inhibition": "11.8% (inactive)"}
{"compound": "CCOc1ccc2nc(NC(=O)c3cc([N+](=O)[O-])ccc3N3CCOCC3)sc2c1", "inhibition": "96% (active)"}
{"compound": "COCC(C)n1c(SCc2ccc(C(=O)OC)o2)nc2ccccc2c1=O", "note": "(stereo unspecified)", "inhibition": "89% (active)"}
{"compound": "COc1cc2[nH]c(=O)n(Cc3ccc(C(=O)NC4CCN(Cc5ccccc5)CC4)cc3)c(=O)c2cc1OC", "inhibition": "-5.05% (inactive)"}
{"compound": "CCCn1c(C(O)c2cc(OC)ccc2OC)nc2ccccc21", "note": "(stereo unspecified)", "inhibition": "19% (inactive)"}
{"compound": "COc1ccc(C)cc1S(=O)(=O)N(CC(=O)Nc1cccc([N+](=O)[O-])c1)c1ccc(C)cc1", "inhibition": "30.9% (inactive)"}
{"compound": "COc1ccc(C2CC(c3ccc(Cl)cc3Cl)Nc3nc(N)nn32)cc1OC", "note": "(stereo unspecified)", "inhibition": "-5% (inactive)"}
{"compound": "CS(=O)(=O)N(CC(=O)N1CCN(Cc2ccccc2)CC1)c1ccc2c(c1)OCCO2", "inhibition": "-0.45% (inactive)"}
{"compound": "COc1ccc(C(CCN(Cc2ccc(OC)c(OC)c2)C(=O)CCl)c2ccccc2)cc1", "note": "(stereo unspecified)", "inhibition": "100% (active)"}
{"compound": "O=C(CN1CCN(Cc2ccc(F)cc2Cl)C1=O)NCc1cccs1", "inhibition": "-13% (inactive)"}
{"compound": "Cc1ccc(S(=O)(=O)N(C)C)cc1NC(=O)COC(=O)C1COc2ccccc2O1", "note": "(stereo unspecified)", "inhibition": "4.18% (inactive)"}
{"compound": "Cc1cc2cc3c(cc2nc1SCC(=O)Nc1c(C)cccc1C)CCC3", "inhibition": "78.9% (active)"}
{"compound": "O=C(Nc1ccccc1)N1CCN(Cc2ccccc2)CC1", "inhibition": "-1.08% (inactive)"}
{"compound": "N/C(=N\\OC(=O)N1c2ccccc2Sc2ccccc21)c1ccc(Br)cc1", "inhibition": "26% (inactive)"}
{"compound": "COc1cc(-c2nnn(CC(=O)NCc3ccccc3)n2)cc(OC)c1OC", "inhibition": "16.3% (inactive)"}
{"compound": "COc1cccc(NC(=O)c2nn(C34CC5CC(CC(C5)C3)C4)cc2[N+](=O)[O-])c1", "inhibition": "66.2% (active)"}
{"compound": "CN(C)CCOc1ccc(Cl)cc1C(C)(C)C", "inhibition": "6.15% (inactive)"}
{"compound": "Cc1cc(C)cc(NC(=O)COC(=O)c2cc(C)oc2C)c1", "inhibition": "-1.77% (inactive)"}
{"compound": "CNC(=O)c1[nH]cnc1C(=O)N[C@@H](CC(C)C)C(=O)OC(C)(C)C", "inhibition": "-2.24% (inactive)"}
{"compound": "CCOC(=O)C1CCN(c2ncnc3c2c(-c2ccccc2)cn3-c2ccc(C)cc2)CC1", "inhibition": "-6.27% (inactive)"}
{"compound": "CCN1CCC2(CCN(Cc3cn[nH]c3-c3ccc(OC)c(F)c3)C2)C1", "note": "(stereo unspecified)", "inhibition": "1.79% (inactive)"}
{"compound": "O=C(Cc1ccc(F)cc1)N1CCN=C1SCc1cccc([N+](=O)[O-])c1", "inhibition": "46.3% (inactive)"}
{"compound": "Cc1ccc(CN2CCN(Cc3cccc(C)n3)CC2CCO)cc1", "note": "(stereo unspecified)", "inhibition": "-2.02% (inactive)"}
{"compound": "O=C(c1ccccc1)c1ccc2nc(N3CCCCC3)c3nncn3c2c1", "inhibition": "-0.8% (inactive)"}
{"compound": "COc1cccc(Cn2cnc3c([N+](=O)[O-])c(C)c(C)cc32)c1", "inhibition": "12.1% (inactive)"}
{"compound": "O=C(NCCCn1ccnc1)c1cc(-c2ccccc2)on1", "inhibition": "2.53% (inactive)"}
{"compound": "CCCCCCCCc1c(O)nc(-n2[nH]c(C)c(CCO)c2=O)[nH]c1=O", "inhibition": "-4.27% (inactive)"}
{"compound": "CCOc1ccc(N2C(=O)Nc3ccccc3C2(O)C(=O)NCc2ccco2)cc1", "note": "(stereo unspecified)", "inhibition": "-6.71% (inactive)"}
{"compound": "Cn1c(-c2sc3cc(C(F)(F)F)cnc3c2-c2ccccc2)n[nH]c1=S", "inhibition": "84.1% (active)"}
{"compound": "Fc1ccc2nc(N3CCCCC3)sc2c1", "inhibition": "2.6% (inactive)"}
{"compound": "S=C(NCc1ccc2c(c1)OCO2)NCc1ccco1", "inhibition": "8.29% (inactive)"}
{"compound": "Cc1cc(C)nc(/N=C2\\NC(=O)CC(C(=O)O)N2c2ccc(Cl)cc2Cl)n1", "note": "(stereo unspecified)", "inhibition": "-2.66% (inactive)"}
{"compound": "Cc1cc(N2CCOCC2)nc2ccc(NC(=S)N3CCN(Cc4ccccc4)CC3)cc12", "inhibition": "36.5% (inactive)"}
{"compound": "CCOc1ccc(/C=N/Nc2nncc(-c3ccccc3)n2)cc1OC", "inhibition": "-2.97% (inactive)"}
{"compound": "O=C(O)c1ccc(/C=N/NC(=S)NCc2ccccc2)cc1", "inhibition": "-3.57% (inactive)"}
{"compound": "O=C(/C=C/c1ccccc1)Oc1coc(CSc2ncccn2)cc1=O", "inhibition": "-7.34% (inactive)"}
{"compound": "CN(C)C(=O)c1cccn(Cc2cccc(C(F)(F)F)c2)c1=O", "inhibition": "-8.4% (inactive)"}
{"compound": "CCC(C)(C)c1ccc(OCC(=O)N(C)C)c(C(C)(C)CC)c1", "inhibition": "18.1% (inactive)"}
{"compound": "CNC(=O)NC(=O)C(C)N1CCN(C/C=C/c2ccccc2)CC1", "note": "(stereo unspecified)", "inhibition": "9.45% (inactive)"}
{"compound": "c1coc(CNc2ncnc3ccccc23)c1", "inhibition": "32.3% (inactive)"}
{"compound": "O=C(CSc1ccsc1[N+](=O)[O-])N1CCCCC1", "inhibition": "14.2% (inactive)"}
{"compound": "COc1ccc(C(=O)O/N=C(\\N)Cc2ccc(Cl)cc2Cl)cc1OC", "inhibition": "71.9% (active)"}
{"compound": "CCOC(=O)c1[nH]ncc1CN1CCCC(C(=O)c2ccc(OC)cc2C)C1", "note": "(stereo unspecified)", "inhibition": "1.77% (inactive)"}
{"compound": "CCOC(=O)C1(Cc2cccc(OC)c2)CCN(C(C)CC(C)(C)O)CC1", "note": "(stereo unspecified)", "inhibition": "-1.48% (inactive)"}
{"compound": "COc1ccc(-n2cc(CN(C)Cc3n[nH]c(=O)[nH]3)c(-c3cccc(F)c3)n2)cc1", "inhibition": "2.9% (inactive)"}
{"compound": "Cc1ccc(C(=O)C[n+]2cc(-c3ccccc3)n3c2CCCCC3)cc1", "inhibition": "101% (active) and 100% (active)"}
{"compound": "COc1cc(/C=N\\Nc2ccc([N+](=O)[O-])cn2)ccc1OCC(=O)O", "inhibition": "4.37% (inactive)"}
{"compound": "COc1ccc(NC(=O)C(=O)NCC(=O)Nc2cccc(C(F)(F)F)c2)cc1", "inhibition": "-4.66% (inactive)"}
{"compound": "CC(C)CC(=O)NC(=S)Nc1ccc(F)cc1F", "inhibition": "-0.93% (inactive)"}
{"compound": "COc1ccc(CC(=O)Nc2ccc(C(=O)NC(C)(C)C)cc2)cc1", "inhibition": "-5.15% (inactive)"}
{"compound": "CCC(c1nnnn1Cc1ccco1)N(CCc1ccccc1)Cc1cc2ccc(OC)cc2[nH]c1=O", "note": "(stereo unspecified)", "inhibition": "85.7% (active)"}
{"compound": "CCN(CC)CCNC(=O)c1ccc(NS(=O)(=O)c2ccc3c(c2)OCCO3)cc1", "inhibition": "-8.8% (inactive)"}
{"compound": "CCOc1ccc(-c2ccc(SCC(=O)N3CCOCC3)nn2)cc1", "inhibition": "-2.79% (inactive)"}
{"compound": "Cc1ccc(C2=NN(C(=O)COc3ncnc4ccccc34)C(c3ccco3)C2)cc1", "note": "(stereo unspecified)", "inhibition": "-5.8% (inactive)"}
{"compound": "O=C(CSCc1ccc(Cl)cc1)N1CCCCC1", "inhibition": "-3.7% (inactive)"}
{"compound": "CCc1cccc(NC(=O)CCC(=O)O)c1", "inhibition": "52.3% (active)"}
{"compound": "COc1ccccc1N1CCN(C(=O)c2ccc(Cl)c(S(=O)(=O)N3CCCC3)c2)CC1", "inhibition": "1.35% (inactive)"}
{"compound": "O=C(CCC(=O)c1cccs1)NCc1ccccc1", "inhibition": "-10.9% (inactive)"}
{"compound": "O=C(Nc1ccncc1)c1ccccc1[N+](=O)[O-]", "inhibition": "11.9% (inactive)"}
{"compound": "O=C(O)CCC(=O)Nc1nc2ccc([N+](=O)[O-])cc2s1", "inhibition": "-7.18% (inactive)"}
{"compound": "CCOC(=O)c1cnc(Nc2nc3ccccc3o2)nc1CSC(=S)N1CCCCC1", "inhibition": "56.7% (active)"}
{"compound": "COc1ccccc1-c1noc(CSc2nc(C)cc(=O)[nH]2)n1", "inhibition": "-6.37% (inactive)"}
{"compound": "O=C(/C=C/c1ccccc1)c1ccccc1O", "inhibition": "9.25% (inactive)"}
{"compound": "CCOC(=O)c1sc(NC(=O)CSc2nc(O)c(Cc3ccccc3)c(=O)[nH]2)nc1C", "inhibition": "-5.06% (inactive)"}
{"compound": "OCCC1CN(Cc2ccc3nsnc3c2)CCN1C1CCCC1", "note": "(stereo unspecified)", "inhibition": "20.1% (inactive)"}
{"compound": "CC(C)C(=O)Nc1ccc2oc(=O)ccc2c1", "inhibition": "2.46% (inactive)"}
{"compound": "COc1ccc(N2C(=O)/C(=C\\c3ccco3)N=C2SCC(N)=O)cc1Cl", "inhibition": "51.5% (active)"}
{"compound": "CCOc1ccccc1-n1c(SCC(=O)NCc2ccco2)nnc1-c1ccncc1", "inhibition": "67.1% (active)"}
{"compound": "Cc1ccccc1CC1(CO)CCCN(Cc2ccc3c(c2)OCCO3)C1", "note": "(stereo unspecified)", "inhibition": "70.2% (active)"}
{"compound": "CC1CCN(CCC(=O)Nc2ccccc2)CC1", "inhibition": "18.3% (inactive)"}
{"compound": "O=C(CCCN1C(=O)c2cccc3cccc(c23)C1=O)N1CCN(Cc2ccc3c(c2)OCO3)CC1", "inhibition": "53.9% (active)"}
{"compound": "Cc1cc(C)nc(SCC(=O)N(C)C)n1", "inhibition": "-4.86% (inactive)"}
{"compound": "C=C(C)CNC(=S)N/N=C/c1ccccc1OCC(=O)O", "inhibition": "-1.38% (inactive)"}
{"compound": "Cc1noc(C)c1COc1ccc2ccc(=O)oc2c1", "inhibition": "-4.27% (inactive)"}
{"compound": "Cc1ccc(-c2cc(=O)c3ccc(F)cc3[nH]2)cc1", "inhibition": "1.73% (inactive)"}
{"compound": "Cc1cccc(NC(=O)CN2C(=O)c3ccccc3C2=O)c1C", "inhibition": "-7.46% (inactive)"}
{"compound": "Cc1cc(CNCc2c(C(=O)N(C)Cc3ccccc3)nc3ccccn23)nn1C", "inhibition": "0.26% (inactive)"}
{"compound": "O=S1(=O)CCN(Cc2ccccc2Cl)CC1", "inhibition": "-4.67% (inactive)"}
{"compound": "CN(C)S(=O)(=O)c1cccc(NC(=S)NCc2ccc3c(c2)OCO3)c1", "inhibition": "-0.11% (inactive)"}
{"compound": "CCN(C(=O)c1ccc(Br)cc1)c1ccccc1", "inhibition": "3.92% (inactive)"}
